# This is part of a sample that, as a whole, favours compounds with a hit. Of some 83,000 tested, about 20% had one in any assay.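 Note: values are percent growth. 100 is the growth of untreated cells, values between 100 and 0 indicate rising inhibition; between -100 and 0 indicates cell death.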 A number with no mark means an inactive call. Activity calls are given as the source filed them. The calls were made as follows: active = growth percent below 10; inactive = the rest.
# Experiments:
# Assay in all cases: NCI-60 one-dose screen, 48 h (100 = growth as untreated, 0 = no growth, -100 = all killed)
# Conditions in all cases: 10 µM unless noted
# T-47D breast = test system: T-47D breast
# BT-549 breast = test system: BT-549 breast
# MDA-MB-435 melanoma = test system: MDA-MB-435 melanoma
# SW-620 colon = test system: SW-620 colon
# MCF7 breast = test system: MCF7 breast
# HCT-116 colon = test system: HCT-116 colon
# HCC-2998 colon = test system: HCC-2998 colon
# KM12 colon = test system: KM12 colon
Structure (SMILES),growth (T-47D breast),growth (BT-549 breast),growth (MDA-MB-435 melanoma),growth (SW-620 colon),growth (MCF7 breast),growth (HCT-116 colon),growth (HCC-2998 colon),growth (KM12 colon)
CC(C)Cc1ccc(C(C)C(=O)NCc2ccc(Cn3c(=O)sn(-c4ccc(Cl)cc4)c3=O)cc2)cc1 (stereo unspecified),54.9%,95.1%,84.8%,59.8%,66.9%,75.6%,96.2%,69.8%
CCc1c(Nc2ccc(C)cc2)[nH]c(N)nc1=S,90.1%,100%,104%,107%,91.3%,98.3%,,104%
O=C(Nc1ccc(Cl)cc1)Nc1ccc(Cl)c(Cl)c1,-12.2% (active),43.3%,7.4% (active),14.4%,-4.33% (active),5.23% (active),,6.34% (active)
CC(O)(CO)c1ccccc1 (stereo unspecified),102%,93.6%,99.1%,103%,98.7%,98.3%,,103%
C#CCNC(=O)[C@H](Cc1ccccc1)NC(=O)[C@]12CC[C@@H](C(=C)C)[C@@H]1[C@H]1CC[C@@H]3[C@@]4(C)Cc5c([nH]c6ccccc56)C(C)(C)[C@@H]4CC[C@@]3(C)[C@]1(C)CC2,75.3%,105%,105%,111%,,85.9%,109%,
CCCNC(=O)Oc1ccc(/C(=C(\C)c2ccccc2)c2ccc(OCCN3CCCCC3)cc2)cc1,38.7%,69.8%,78.8%,80.8%,27.9%,46.5%,86.9%,58.9%
COc1ccc(C(O)c2cc3c(N)c(C(=O)Nc4cccc(OC)c4)sc3nc2C)cc1 (stereo unspecified),62.8%,26.5%,-9.54% (active),19.9%,17.8%,5.98% (active),5.05% (active),2.91% (active)
CCc1c(Nc2ccc(C)cc2)nc(N)[nH]c1=O,96.4%,101%,106%,109%,93.7%,98.6%,,102%
COc1ccc(C(=O)/C=C/c2ccc(OCc3ccccc3)c(OC)c2)cc1OC,47.4%,51.8%,61%,12.9%,22.5%,18.2%,,36.5%
Fc1ccc(-n2cc(COc3ncnc4sc5c(c34)CCCC5)nn2)cc1Cl,95.1%,103%,99%,101%,,101%,114%,105%
Cc1ccc(Nc2cc(=S)nc(N)[nH]2)cc1C,89.2%,95.9%,103%,96.7%,88.5%,90.1%,,102%
C=C1C(=O)O[C@H]2[C@H]1CC/C(COC(=O)CCCCCC(=O)OC/C1=C/CC[C@@]3(C)O[C@H]3[C@H]3OC(=O)C(=C)[C@@H]3CC1)=C\CC[C@@]1(C)O[C@@H]21,1.26% (active),35.7%,30.8%,8.05% (active),12.8%,-37.3% (active),84.5%,62.8%
CCN(CC)CCOC(COc1cc(C)cc(C)c1)COc1cc(C)cc(C)c1,18.8%,50.9%,19.5%,24.1%,,7.06% (active),16.8%,31.7%
CC(=O)c1c(-c2ccc(OC(F)(F)F)cc2)nc2ccccn12,80.6%,91.3%,102%,105%,89.8%,80.8%,105%,97%
O=c1[nH]c(=O)[nH]c(=S)[nH]1,98.9%,103%,103%,102%,97.8%,98.5%,,102%
COc1ccccc1N1CCN(C(=O)c2ccc3nc(NC(=O)c4ccc(NCCc5ccccc5)c([N+](=O)[O-])c4)sc3c2)CC1,73.2%,80.3%,89.4%,75.1%,70.8%,57.7%,110%,79%
CCCCCCCCCCCCCCCC(=O)OC[C@@]1(O)C[C@@]23CC[C@@H]4C(C)(C)CCC[C@@]4(C)[C@@H]2CC[C@H]1C3,83.5%,86.7%,107%,108%,60.5%,-79.1% (active),118%,111%
CCCCOc1ccc(/C=N/Nc2cc(C)nc3ccc(Cl)cc23)cc1,21.5%,96.6%,-85.2% (active),-58.3% (active),-70.8% (active),-68% (active),-71.1% (active),-76.6% (active)
Clc1ccc(C2CC(c3cccc(Nc4ccncc4)c3)=NN2c2cc(Cl)cc(Cl)c2)cc1 (stereo unspecified),86.4%,104%,12.7%,-73.1% (active),-8.62% (active),-74.2% (active),19.6%,9.65% (active)
CSc1nc(O)c(-c2ccccc2)c(=O)[nH]1,100%,103%,101%,98.8%,96.3%,99.4%,,103%
CCOc1ccc(/C=N/Nc2cc(C)nc3ccc(Cl)cc23)cc1,60.3%,80.6%,40.9%,-72.8% (active),1.28% (active),-75.3% (active),27.5%,33.3%
CC[C@H](C)[C@@H]1NC(=O)[C@H](Cc2ccc(O)cc2)N(C)C(=O)[C@H](Cc2ccccc2)NC(=O)CN(C)C(=O)[C@@H]2CCCN2C(=O)[C@@H](Cc2ccccc2)N(C)C(=O)[C@H](CC(C)C)NC1=O,0.772% (active),69.7%,-46.3% (active),3.59% (active),,1.24% (active),-23.9% (active),1.4% (active)
O=CNc1cc(Cl)cc(Cl)c1,100%,99.4%,107%,103%,98.3%,100%,,101%
CN1C(=O)N(C)[C@H]2NC(NN)=N[C@H]21,91.7%,101%,101%,103%,97.8%,96.9%,102%,105%
CCNNC(=O)[C@@H]1[C@H](c2cc(OC)c(OC)c(OC)c2)c2cc3c(cc2[C@H](O)[C@H]1CO)OCO3,80.6%,-27.2% (active),-26.9% (active),20.5%,,0.945% (active),6.02% (active),
COc1ccc(/C=C(/c2ccccc2)[N+](=O)[O-])cc1,-64.5% (active),-18.7% (active),-35.6% (active),-57.6% (active),,-71.6% (active),-80.7% (active),
O=C1Nc2ccccc2/C1=N/c1nc(-c2ccc(Cl)cc2)cs1,43.4%,63.8%,72.4%,68.5%,52.6%,59.1%,86.4%,70.8%
Fc1ccc2nc3c(cc2c1)CSc1nnc(-c2ccc[nH]c2=S)n1N3,84.1%,97.7%,103%,93.5%,98.7%,92.7%,103%,106%
COc1ccc2c(c1)OC13Oc4cc(OC)ccc4C=C1CCCC3=C2,44.7%,35%,-10.4% (active),16.6%,8.63% (active),20%,57.9%,-5.69% (active)
COc1ccc(-c2nc(SC(C)C)nc(NNC(N)=O)c2C#N)cc1,84.8%,,3.51% (active),50.7%,84.3%,102%,88.9%,58.6%
